Values without a mark were called inactive. Active and inactive are the calls of the source. Calls come from the whole dose curve; as a rule, active = well fitted inhibition curve with a large enough effect; inconclusive = small, poorly fitted or top-dose-only effect; inactive = flat fitted curve, though single readings scatter.
biological target: Luciferin 4-monooxygenase (Photinus pyralis) (UniProt P08659); assay: Primary firefly luciferase (FLuc) qHTS assay for identification of artifact compounds. (AID 1845220); settings: purified firefly luciferase, luminescence, 5 min; series mostly up to 54.1 µM; activity change, negative = inhibition: at the top concentration; note: nearly all actives have a fitted effect of over 60% in size;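 for activity change, negative = inhibition: plate controls were DMSO vehicle for no effect and no enzyme for full effect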
Method in brief: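 In this counter-screen for luciferase artifacts, test compounds met substrate (10 uM each luciferin and ATP) before 10 nM enzyme started the reaction. Light output was measured 5 min later.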

Row | Structure (SMILES) | outcome | activity change, negative = inhibition
1 | CC1(C)CC[C@]23CO[C@@]4(CCC5[C@@]6(C)CC[C@H](O[C@@H]7OC[C@H](O[C@@H]8O[C@H](CO)[C@@H](O)[C@H](O)[C@H]8O[C@@H]8OC[C@@H](O)[C@H](O)[C@H]8O)[C@H](O)[C@H]7O[C@@H]7O[C@H](CO)[C@@H](O)[C@H](O)[C@H]7O)[C@@](C)(CO)C6CC[C@@]5(C)[C@]4(C)C[C@H]2O)[C@@H]3C1 (stereo partly drawn) | inactive [at 11.6 µM] | 
2 | CC(=O)OC1C(O)CC2(C)C(CCC3(C)C2CC=C2C4C5(CCC(CO[C@@H]6O[C@H](CO)[C@@H](O)[C@H](O)[C@H]6O)(OC5=O)C4(C)O)C(O)CC23C)C1(C)C (stereo partly drawn) |  | 2.67% [at 25.7 µM]
3 | CCNC(=O)c1noc(-c2cc(Cl)c(O)cc2O)c1-c1ccc(OC)cc1 |  | 4.41%
4 | CN1CCC(c2cn(C)c3ccc(OS(=O)(=O)c4c(F)cccc4F)cc23)CC1 | inactive | 
5 | C[C@@H]1O[C@@H](O[C@H]2[C@H](O[C@H]3CC[C@@]4(C)C(CC[C@]5(C)C4C=C[C@]46OC[C@@]7(CCC(C)(C)C[C@H]74)[C@@H](O[C@@H]4O[C@@H](C)[C@H](O)[C@@H](O)[C@H]4O)C[C@]65C)[C@]3(C)CO)O[C@H](CO)[C@@H](O)[C@@H]2O[C@@H]2O[C@H](CO)[C@@H](O)[C@H](O)[C@H]2O)[C@H](O)[C@H](O)[C@H]1O (stereo partly drawn) | inactive [at 11.6 µM] | 
6 | COc1ccc(CCN(C)CCCOc2nsc(-c3ccccc3)n2)cc1OC |  | 1.53%
7 | O=C(O)c1ccc(N2C(=O)/C(=C/c3ccc(-c4ccc([N+](=O)[O-])cc4)o3)C=C2c2ccccc2)cc1 | inactive | 
8 | CCCC1(CCC)CCC2(CCN(CCCN(CC)CC)C2)CC1 | inactive | 
9 | Cc1[nH]c(/C=C2\C(=O)Nc3ccc(S(=O)(=O)N(C)c4cccc(Cl)c4)cc32)c(C)c1C(=O)N1CCN(C)CC1 | inactive | 
10 | CC(=O)OC1C(=O)C2C3OCC4=C3[C@@](C)(CC[C@@H]4O)CC[C@]2(C)[C@H]1C(C)C (stereo partly drawn) |  | -6.92%
11 | COc1ccc(NC(=O)c2ccc(-c3ccc(-c4nnc(C)o4)cc3C)cc2)cc1N1CCN(C)CC1 | inactive | 
12 | CC(=O)O[C@H]1CC(C)(C)CC2[C@]13CO[C@@]21CCC2[C@@]4(C)CC[C@H](O[C@@H]5OC[C@H](O[C@@H]6O[C@H](CO)[C@@H](O)[C@H](O)[C@H]6O[C@@H]6OC[C@@H](O)[C@H](O)[C@H]6O)[C@H](O)[C@H]5O[C@@H]5O[C@H](CO)[C@@H](O)[C@H](O)[C@H]5O)[C@@](C)(CO)C4CC[C@@]2(C)[C@]1(C)C[C@H]3O (stereo partly drawn) | inactive [at 11.6 µM] | 
13 | CCOC(=O)N1CCC(CN(Cc2ccc(Cl)cc2)Cc2ccc([N+](=O)[O-])s2)C1 (stereo not drawn) | inactive | 
14 | Cc1nc(Nc2cnn(C3CCNCC3)c2)nc2c1N(C)C(=O)c1cc3ccccc3cc1N2C | inactive | 
15 | Cc1cc(NC(=O)c2cccc(NC(=O)/C=C/CN(C)C)c2)ccc1Nc1nccc(-c2cccnc2)n1 |  | -2.31%
16 | CN(C)CC1CCn2c(c(C3=C(c4cn(C)c5ccccc45)C(=O)NC3=O)c3ccccc32)C1 (stereo not drawn) |  | -3.32%
17 | CC(=O)c1c(C)cc2cccc(O)c2c1O[C@@H]1O[C@H](CO)[C@@H](O)[C@H](O)[C@H]1O | inactive | 
18 | Cc1cc2c(c(=O)o1)C=C1CC[C@H]([C@H](C)Cn3cnc(=N)c4[nH]cnc43)C[C@@H]1O2 |  | -15.5%

Reference: PubChem BioAssay (NCATS)
